Assay in all cases: DAPPL (digital affinity profiling via proximity ligation, sequencing); 10 mM Tris-HCl pH 7.5, 50 mM NaCl, 1 mM DTT, 4% glycerol, room temperature, 30 min; GST-TFs on glutathione beads, 16-mer random dsDNA library, 0.1% formaldehyde crosslink after washing; high values mean tight binding
Common to all, as to conditions: protein: recombinant; tags: N-terminal GST; dsDNA, one strand shown

For one test, the target named is T1, ELK1 (Homo sapiens, UniProt P19419 1-428).
T1 sequence: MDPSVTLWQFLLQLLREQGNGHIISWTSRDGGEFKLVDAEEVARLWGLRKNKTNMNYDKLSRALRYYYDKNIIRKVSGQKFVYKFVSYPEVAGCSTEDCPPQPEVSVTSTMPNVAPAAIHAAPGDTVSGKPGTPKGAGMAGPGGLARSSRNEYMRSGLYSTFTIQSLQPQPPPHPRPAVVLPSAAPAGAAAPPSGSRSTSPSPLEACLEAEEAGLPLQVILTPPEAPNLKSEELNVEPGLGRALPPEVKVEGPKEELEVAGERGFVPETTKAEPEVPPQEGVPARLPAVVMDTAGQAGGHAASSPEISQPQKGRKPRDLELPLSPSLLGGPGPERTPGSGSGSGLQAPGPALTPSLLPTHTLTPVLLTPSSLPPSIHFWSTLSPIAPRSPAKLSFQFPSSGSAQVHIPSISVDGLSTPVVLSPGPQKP
The procedure, abridged: (§1)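 GST fusions of human transcription factors were expressed in yeast and captured with glutathione beads. Once given DNA barcodes and pooled alongside a tag-only sample, they were incubated for 30 min at room temperature with 200 nmole of a random double-stranded 16-mer DNA library in Tris/NaCl/DTT/glycerol buffer, then washed, crosslinked (0.1% formaldehyde), proximity-ligated, PCR-amplified and sequenced on an Illumina NextSeq500. The binding signal of each hexamer is its read frequency for a factor divided by its frequency for the tag-only sample.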

Another test has as its target T2, GABPA (Homo sapiens, UniProt Q06546 1-454).
T2 sequence: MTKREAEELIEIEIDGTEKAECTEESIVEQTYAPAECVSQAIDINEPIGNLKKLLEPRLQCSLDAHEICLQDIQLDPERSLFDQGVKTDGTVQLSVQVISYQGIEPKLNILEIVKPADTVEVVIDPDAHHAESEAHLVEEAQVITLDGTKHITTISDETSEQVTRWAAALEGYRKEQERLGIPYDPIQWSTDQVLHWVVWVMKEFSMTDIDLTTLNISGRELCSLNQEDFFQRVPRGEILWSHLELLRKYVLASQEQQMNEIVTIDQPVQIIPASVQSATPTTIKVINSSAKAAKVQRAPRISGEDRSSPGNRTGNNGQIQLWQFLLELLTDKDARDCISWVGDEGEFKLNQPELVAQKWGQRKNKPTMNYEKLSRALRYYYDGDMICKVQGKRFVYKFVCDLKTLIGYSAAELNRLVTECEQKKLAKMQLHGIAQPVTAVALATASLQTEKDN
An outline of the steps:
as §1

The target in the next test is T3, ERG (Homo sapiens, UniProt P11308 1-479).
T3 sequence: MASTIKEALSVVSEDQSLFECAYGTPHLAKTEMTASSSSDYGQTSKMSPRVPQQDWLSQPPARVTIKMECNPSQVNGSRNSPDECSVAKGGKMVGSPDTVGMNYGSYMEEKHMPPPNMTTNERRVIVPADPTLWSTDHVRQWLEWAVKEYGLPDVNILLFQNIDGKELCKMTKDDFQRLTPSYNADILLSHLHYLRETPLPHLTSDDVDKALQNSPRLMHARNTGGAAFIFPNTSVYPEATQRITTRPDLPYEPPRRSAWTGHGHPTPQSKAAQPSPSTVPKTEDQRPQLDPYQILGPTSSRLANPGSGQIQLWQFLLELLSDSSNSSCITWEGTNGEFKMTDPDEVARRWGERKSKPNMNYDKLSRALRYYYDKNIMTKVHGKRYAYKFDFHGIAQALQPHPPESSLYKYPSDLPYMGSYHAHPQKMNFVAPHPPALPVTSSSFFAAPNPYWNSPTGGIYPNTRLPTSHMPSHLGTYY
The procedure, abridged: as §1

A further test addresses ELF1 (Homo sapiens, UniProt P32519 1-619). The procedure, abridged: as §1
The next test concerns the target T4, EHF (Homo sapiens, UniProt Q9NZC4 1-300).
T4 sequence: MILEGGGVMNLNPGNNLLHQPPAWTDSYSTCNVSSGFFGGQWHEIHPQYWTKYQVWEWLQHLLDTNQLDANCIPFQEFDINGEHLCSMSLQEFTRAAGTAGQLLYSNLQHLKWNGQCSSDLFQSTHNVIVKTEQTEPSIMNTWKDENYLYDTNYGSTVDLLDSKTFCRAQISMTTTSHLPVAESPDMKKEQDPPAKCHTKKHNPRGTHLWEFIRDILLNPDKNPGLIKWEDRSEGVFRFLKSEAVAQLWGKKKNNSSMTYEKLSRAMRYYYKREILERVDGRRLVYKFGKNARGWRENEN
The procedure, abridged: as §1

A further test addresses SPI1 (Homo sapiens, UniProt P17947 1-270). The procedure, abridged: as §1
A further test deals with SPIB (Homo sapiens, UniProt Q01892 1-262). The procedure, abridged:
as §1

Another test concerns the target T5, FEV (Homo sapiens, UniProt Q99581 1-238).
T5 sequence: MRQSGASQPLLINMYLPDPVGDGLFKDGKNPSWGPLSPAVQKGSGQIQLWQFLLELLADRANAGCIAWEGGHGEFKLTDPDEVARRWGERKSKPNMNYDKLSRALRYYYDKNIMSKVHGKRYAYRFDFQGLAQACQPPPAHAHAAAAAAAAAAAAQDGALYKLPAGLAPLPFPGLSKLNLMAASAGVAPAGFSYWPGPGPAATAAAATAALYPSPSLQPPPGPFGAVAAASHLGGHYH
The procedure, abridged: as §1

In a further test the target is ETV5 (Homo sapiens, UniProt P41161 1-510). The procedure, abridged:
as §1

The target in another test is ELF4 (Homo sapiens, UniProt Q99607 1-663). The procedure, abridged:
as §1

A further test has as its target T6, ELK4 (Homo sapiens, UniProt P28324-2 1-405).
T6 sequence: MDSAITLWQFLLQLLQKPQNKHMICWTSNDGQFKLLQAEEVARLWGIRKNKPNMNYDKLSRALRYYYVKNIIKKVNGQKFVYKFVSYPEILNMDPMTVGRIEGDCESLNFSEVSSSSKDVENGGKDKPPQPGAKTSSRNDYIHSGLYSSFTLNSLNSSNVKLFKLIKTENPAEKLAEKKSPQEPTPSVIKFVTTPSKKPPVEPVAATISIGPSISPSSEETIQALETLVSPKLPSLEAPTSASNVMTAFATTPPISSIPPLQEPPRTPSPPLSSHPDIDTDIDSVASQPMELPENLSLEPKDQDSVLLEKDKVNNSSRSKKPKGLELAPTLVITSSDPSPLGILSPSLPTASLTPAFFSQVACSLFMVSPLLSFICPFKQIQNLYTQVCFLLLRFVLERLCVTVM
An outline of the steps: as §1

A further test addresses T7, ETV2 (Homo sapiens, UniProt O00321 1-342).
T7 sequence: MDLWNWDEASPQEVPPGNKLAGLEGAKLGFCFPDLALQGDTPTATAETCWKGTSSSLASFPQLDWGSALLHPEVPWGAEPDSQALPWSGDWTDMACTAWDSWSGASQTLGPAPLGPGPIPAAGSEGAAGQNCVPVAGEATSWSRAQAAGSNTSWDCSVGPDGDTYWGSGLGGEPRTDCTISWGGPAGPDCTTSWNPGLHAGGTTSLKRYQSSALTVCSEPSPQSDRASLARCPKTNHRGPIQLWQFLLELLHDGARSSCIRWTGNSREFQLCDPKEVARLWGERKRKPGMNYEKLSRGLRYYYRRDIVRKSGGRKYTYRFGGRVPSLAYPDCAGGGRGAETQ
An outline of the steps:
as §1

For another test, the target named is T8, ELF3 (Homo sapiens, UniProt P78545 1-371).
T8 sequence: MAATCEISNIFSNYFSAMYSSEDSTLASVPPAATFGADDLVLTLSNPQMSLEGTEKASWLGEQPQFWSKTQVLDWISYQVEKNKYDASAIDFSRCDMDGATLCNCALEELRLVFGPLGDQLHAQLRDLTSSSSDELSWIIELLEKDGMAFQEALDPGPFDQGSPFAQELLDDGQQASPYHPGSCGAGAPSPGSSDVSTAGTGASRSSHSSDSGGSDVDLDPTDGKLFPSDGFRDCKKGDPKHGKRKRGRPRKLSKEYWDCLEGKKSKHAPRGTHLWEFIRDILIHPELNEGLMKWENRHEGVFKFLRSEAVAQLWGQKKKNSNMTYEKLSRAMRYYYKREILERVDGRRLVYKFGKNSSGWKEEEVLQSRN
The procedure, abridged: as §1

In another test the target is T9, ERF (Homo sapiens, UniProt P50548 1-548).
T9 sequence: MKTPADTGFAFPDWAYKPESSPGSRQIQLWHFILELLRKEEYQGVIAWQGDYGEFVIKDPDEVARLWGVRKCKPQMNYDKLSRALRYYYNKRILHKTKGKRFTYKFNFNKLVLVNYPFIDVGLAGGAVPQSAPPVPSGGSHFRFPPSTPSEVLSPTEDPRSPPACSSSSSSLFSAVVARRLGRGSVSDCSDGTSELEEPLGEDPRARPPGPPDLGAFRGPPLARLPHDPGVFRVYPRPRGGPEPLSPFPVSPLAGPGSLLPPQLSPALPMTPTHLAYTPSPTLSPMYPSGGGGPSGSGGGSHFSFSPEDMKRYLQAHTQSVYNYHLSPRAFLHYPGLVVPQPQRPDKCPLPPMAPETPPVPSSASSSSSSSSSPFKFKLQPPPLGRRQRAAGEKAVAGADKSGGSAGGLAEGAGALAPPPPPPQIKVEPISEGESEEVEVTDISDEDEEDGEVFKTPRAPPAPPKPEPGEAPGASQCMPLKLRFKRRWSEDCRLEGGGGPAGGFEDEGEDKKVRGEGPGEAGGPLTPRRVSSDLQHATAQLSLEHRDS
An outline of the steps: as §1

The target in a further test is T10, ETV3L (Homo sapiens, UniProt Q6ZN32 1-361).
T10 sequence: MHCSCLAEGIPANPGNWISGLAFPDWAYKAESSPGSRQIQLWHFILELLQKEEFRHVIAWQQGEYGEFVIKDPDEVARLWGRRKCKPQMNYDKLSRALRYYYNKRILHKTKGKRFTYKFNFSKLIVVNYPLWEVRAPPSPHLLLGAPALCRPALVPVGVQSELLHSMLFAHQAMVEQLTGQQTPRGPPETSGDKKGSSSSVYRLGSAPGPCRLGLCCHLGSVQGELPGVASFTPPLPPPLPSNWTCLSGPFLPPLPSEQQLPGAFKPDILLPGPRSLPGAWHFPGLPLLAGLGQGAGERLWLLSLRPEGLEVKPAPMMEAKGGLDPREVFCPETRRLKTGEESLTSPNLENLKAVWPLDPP
An outline of the steps: as §1

Another test has as its target T11, ETS2 (Homo sapiens, UniProt P15036 1-469).
T11 sequence: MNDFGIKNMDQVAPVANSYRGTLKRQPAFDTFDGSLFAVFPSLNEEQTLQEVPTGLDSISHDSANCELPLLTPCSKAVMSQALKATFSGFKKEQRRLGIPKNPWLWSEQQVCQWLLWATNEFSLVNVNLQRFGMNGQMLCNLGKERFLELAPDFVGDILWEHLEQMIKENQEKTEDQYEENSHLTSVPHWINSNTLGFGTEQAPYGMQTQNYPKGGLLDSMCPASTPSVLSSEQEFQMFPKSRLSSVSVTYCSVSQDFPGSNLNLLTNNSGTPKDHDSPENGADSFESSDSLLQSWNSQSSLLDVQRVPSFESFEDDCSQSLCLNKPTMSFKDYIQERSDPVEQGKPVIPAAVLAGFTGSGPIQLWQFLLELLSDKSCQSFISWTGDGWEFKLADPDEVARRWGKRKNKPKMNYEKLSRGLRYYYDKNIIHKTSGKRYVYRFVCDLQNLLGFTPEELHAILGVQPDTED
An outline of the steps: as §1

The target of a further test is ETV6 (Homo sapiens, UniProt P41212 1-452). An outline of the steps: as §1
ETV6, sequence (P41212 whole entry): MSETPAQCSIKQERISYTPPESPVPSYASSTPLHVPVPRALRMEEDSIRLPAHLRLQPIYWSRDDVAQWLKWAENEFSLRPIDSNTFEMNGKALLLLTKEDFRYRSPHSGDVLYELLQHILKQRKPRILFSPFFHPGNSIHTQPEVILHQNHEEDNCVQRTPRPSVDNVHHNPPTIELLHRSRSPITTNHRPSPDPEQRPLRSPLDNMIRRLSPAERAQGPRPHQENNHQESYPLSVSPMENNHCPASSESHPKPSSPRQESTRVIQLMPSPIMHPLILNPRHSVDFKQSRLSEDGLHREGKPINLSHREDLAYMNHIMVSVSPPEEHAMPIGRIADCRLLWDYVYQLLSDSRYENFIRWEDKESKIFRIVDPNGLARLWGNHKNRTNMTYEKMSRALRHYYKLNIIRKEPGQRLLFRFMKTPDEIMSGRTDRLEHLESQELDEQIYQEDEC

ETV5, sequence (P41161 whole entry): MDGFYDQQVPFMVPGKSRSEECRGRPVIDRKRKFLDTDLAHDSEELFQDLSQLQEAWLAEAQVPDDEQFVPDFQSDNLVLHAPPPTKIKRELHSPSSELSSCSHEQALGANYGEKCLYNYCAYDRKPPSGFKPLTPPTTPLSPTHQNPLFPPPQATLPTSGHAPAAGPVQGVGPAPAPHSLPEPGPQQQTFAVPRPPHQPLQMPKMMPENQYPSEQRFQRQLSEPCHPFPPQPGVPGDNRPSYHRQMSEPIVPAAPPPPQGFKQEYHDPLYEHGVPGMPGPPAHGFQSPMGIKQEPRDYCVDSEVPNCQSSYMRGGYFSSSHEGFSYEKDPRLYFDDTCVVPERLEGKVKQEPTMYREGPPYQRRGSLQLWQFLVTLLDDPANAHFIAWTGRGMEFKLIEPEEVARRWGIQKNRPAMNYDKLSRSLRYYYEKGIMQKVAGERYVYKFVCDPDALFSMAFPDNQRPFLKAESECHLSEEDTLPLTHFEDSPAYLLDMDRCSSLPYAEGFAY
ELF1, sequence (P32519 whole entry): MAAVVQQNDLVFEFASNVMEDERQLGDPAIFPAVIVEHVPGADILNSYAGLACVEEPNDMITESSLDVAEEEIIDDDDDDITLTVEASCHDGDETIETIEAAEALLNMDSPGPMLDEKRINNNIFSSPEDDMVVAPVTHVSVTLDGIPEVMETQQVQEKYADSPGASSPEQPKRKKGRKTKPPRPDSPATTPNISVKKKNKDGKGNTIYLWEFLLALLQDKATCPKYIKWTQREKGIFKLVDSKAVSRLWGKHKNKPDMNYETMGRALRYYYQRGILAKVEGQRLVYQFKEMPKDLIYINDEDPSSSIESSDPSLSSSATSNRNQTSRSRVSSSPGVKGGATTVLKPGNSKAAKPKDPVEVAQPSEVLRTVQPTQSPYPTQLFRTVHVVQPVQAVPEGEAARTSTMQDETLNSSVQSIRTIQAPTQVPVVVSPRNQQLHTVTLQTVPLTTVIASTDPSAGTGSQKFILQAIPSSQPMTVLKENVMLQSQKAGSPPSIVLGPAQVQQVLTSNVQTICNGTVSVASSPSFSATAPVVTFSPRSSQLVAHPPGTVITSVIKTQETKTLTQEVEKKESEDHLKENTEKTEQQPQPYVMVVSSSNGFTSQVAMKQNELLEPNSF
ELF4, sequence (Q99607 whole entry): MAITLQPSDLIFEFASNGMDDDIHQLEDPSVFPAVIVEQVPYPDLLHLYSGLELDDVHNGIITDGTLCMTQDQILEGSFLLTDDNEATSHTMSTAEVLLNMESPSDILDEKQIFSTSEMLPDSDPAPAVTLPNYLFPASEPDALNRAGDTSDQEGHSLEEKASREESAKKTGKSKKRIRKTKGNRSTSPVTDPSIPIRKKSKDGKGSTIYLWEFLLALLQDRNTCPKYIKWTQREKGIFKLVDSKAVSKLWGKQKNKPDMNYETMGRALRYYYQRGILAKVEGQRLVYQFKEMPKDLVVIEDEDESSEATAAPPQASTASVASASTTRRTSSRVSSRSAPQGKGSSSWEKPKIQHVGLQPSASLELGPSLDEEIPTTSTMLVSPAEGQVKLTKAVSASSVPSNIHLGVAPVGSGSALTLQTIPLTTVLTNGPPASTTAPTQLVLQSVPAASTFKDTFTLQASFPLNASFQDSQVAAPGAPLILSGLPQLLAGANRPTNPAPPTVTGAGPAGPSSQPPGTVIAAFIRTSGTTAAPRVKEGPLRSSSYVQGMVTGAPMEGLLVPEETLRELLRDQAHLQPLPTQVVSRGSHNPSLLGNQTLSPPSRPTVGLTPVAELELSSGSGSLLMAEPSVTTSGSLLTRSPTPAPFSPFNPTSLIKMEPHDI
SPIB, sequence (Q01892 whole entry): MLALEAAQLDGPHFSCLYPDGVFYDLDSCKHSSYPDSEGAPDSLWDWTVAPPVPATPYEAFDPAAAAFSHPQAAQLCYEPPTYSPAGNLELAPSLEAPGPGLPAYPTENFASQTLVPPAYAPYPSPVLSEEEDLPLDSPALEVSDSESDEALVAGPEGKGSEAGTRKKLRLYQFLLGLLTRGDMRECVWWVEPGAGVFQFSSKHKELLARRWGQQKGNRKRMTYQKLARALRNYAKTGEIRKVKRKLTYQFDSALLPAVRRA

For the sequence GCCCAA, the binding signal in the test with ELK1 was 1.08 fold enrichment (6-mer frequency, TF over GST control); with GABPA, 1.14 fold enrichment (6-mer frequency, TF over GST control); with ERG it was 1.06 fold enrichment (6-mer frequency, TF over GST control); in the test with ELF1 it was 1.09 fold enrichment (6-mer frequency, TF over GST control); in the test with EHF it was 1 fold enrichment (6-mer frequency, TF over GST control); with SPI1 it was 1.01 fold enrichment (6-mer frequency, TF over GST control). The binding signal is 1.06 fold enrichment (6-mer frequency, TF over GST control) in the test with SPIB; 1.11 fold enrichment (6-mer frequency, TF over GST control) with FEV; 1.1 fold enrichment (6-mer frequency, TF over GST control) with ETV5; 1.12 fold enrichment (6-mer frequency, TF over GST control) with ELF4; 1.07 fold enrichment (6-mer frequency, TF over GST control) in the test with ELK4; 1.24 fold enrichment (6-mer frequency, TF over GST control) in the test with ETV2. Besides, the binding signal was 1.05 fold enrichment (6-mer frequency, TF over GST control) with ELF3; 1.08 fold enrichment (6-mer frequency, TF over GST control) with ERF; 1.04 fold enrichment (6-mer frequency, TF over GST control) with ETV3L; 1.09 fold enrichment (6-mer frequency, TF over GST control) in the test with ETS2; 1.02 fold enrichment (6-mer frequency, TF over GST control) in the test with ETV6.

The record behind these values is publication PMC7862700, “An all-to-all approach to the identification of sequence-specific readers for epigenetic DNA modifications on cytosine”.
